Drawing on PubChem BioAssay AID652115 (Broad Institute, 2013), this text covers inhibition for 44 compounds.

Several values for one entry are separate records, joined by “and”; a condition that tells them apart may be missing. Equal entries are not always repeated. In all, about 330,000 compounds went through this assay and about 3,800 (1.2%) were called active. No stated cut-off is given here; in the data, active means inhibition above about 15%; inconclusive means no clear call, values can overlap the other calls; inactive means below that. Only a selection was taken, and actives are over-represented in it overall.

Usually inhibition stands for the relative decrease from the control value, in per cent.

Chain of NAD-dependent protein deacylase sirtuin-5, mitochondrial (Homo sapiens) (Q9NXA8 whole entry, looked up): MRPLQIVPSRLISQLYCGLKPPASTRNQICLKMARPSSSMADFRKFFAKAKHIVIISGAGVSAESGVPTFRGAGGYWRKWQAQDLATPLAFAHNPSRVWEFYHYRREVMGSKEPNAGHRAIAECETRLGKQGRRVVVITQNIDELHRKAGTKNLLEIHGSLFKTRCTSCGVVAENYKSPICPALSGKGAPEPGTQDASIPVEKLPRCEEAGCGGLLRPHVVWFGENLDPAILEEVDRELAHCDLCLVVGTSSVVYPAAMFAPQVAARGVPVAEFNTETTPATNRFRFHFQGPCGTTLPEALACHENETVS

The experiment has as its target NAD-dependent protein deacylase sirtuin-5, mitochondrial (Homo sapiens) (UniProt Q9NXA8). The experiment can be described thus: SIRT5 desuccinylase inhibitors, primary screen, biochemical, fluorescence imaging, single point, set 5 (AID 652115). Conditions: Purified SirT5, succinyl-peptide AMC, trypsin-coupled fluorescence; at 15 µM; hits give high values.
With `C[C@H](NC(=O)C[C@@H]1CC[C@H](NC(=O)CN2CCOCC2)[C@H](CO)O1)c1ccccc1`, the inhibition was -3.17% (inactive).
Consider `O=C(C1CCC1)N1CC(=O)N2[C@@H](CO)[C@@H](c3ccc(C#Cc4cccc(F)c4)cc3)[C@@H]2C1`, for which the inhibition is -4.53% (inactive).
As for `COc1cc(OC)c(S(=O)(=O)Nc2ccccc2C(=O)O)cc1S(=O)(=O)Nc1ccccc1C(=O)O`, the inhibition was 0.719% (inactive).
Regarding `CO[C@@H]1CN(C)C(=O)c2cc(NC(=O)C3CC3)ccc2OC[C@@H](C)N(Cc2nccs2)C[C@@H]1C`, the inhibition was -0.135% (inactive).
Regarding `CCCNC(=O)N1[C@H](CO)[C@@H]2c3ccccc3N(C(=O)C3CC3)C[C@@H]21`, the inhibition was 1.05% (inactive).
On to `C[C@@H](NC(=O)C[C@H]1C=C[C@@H](NC(=O)CN2CCOCC2)[C@@H](CO)O1)c1ccccc1`, for which the inhibition was 0.512% (inactive).
Regarding `COc1ccccc1NC(=O)CCCc1c[nH]c2ccccc12`, the inhibition was -1.4% (inactive).
The result for `COCC(=O)Nc1ccc2c(c1)C(=O)N(C)[C@@H]1CC[C@@H](CC(=O)NCC(F)(F)F)O[C@H]1CO2` reads 0.833% (inactive); that for `C[C@@H]1CN([C@@H](C)CO)C(=O)c2cc(NC(=O)Nc3ccc(C(F)(F)F)cc3)ccc2O[C@@H](C)CCCCO[C@@H]1CN(C)C(=O)Nc1cccc2ccccc12`, -1.14% (inactive); that for `CS(=O)(=O)Nc1ccc2c(c1)[C@H]1C[C@@H](CC(=O)NCCc3ccccc3)O[C@@H](CO)[C@H]1O2`, 21.9% (active).
`COc1ccccc1NC(=O)Nc1ccc2c(c1)OC[C@H](C)NC[C@H](C)[C@@H](OC)CN(C)C2=O`: the inhibition was 6.5% (inactive).
`CC(C)CC#Cc1ccc2c(c1)O[C@H](CN(C)C(=O)CC1CC1)[C@@H](C)CN([C@@H](C)CO)S2(=O)=O`: the inhibition was 31.5% (active).
On to `CN(C)CC(=O)N[C@H]1CC[C@H](CCNC(=O)Nc2ccc(F)cc2)O[C@H]1CO`, for which the inhibition is -1.16% (inactive).
For `COc1ccc(Cl)cc1NC(=O)COC(=O)c1ccc(Br)o1` the value was 21% (active); for `COCC(=O)N[C@@H]1C[C@@H]2O[C@@H](CO)CC[C@@H]2O[C@@H]1CCc1ccc(-c2ccccc2)cc1`, -3.27% (inactive).
On to `COc1cccc(OCC(=O)Nc2ccccc2C(N)=O)c1`, for which the inhibition is 29.5% (active).
For the compound `C[C@@H]1CN([C@H](C)CO)C(=O)c2cc(NC(=O)C3CC3)ccc2O[C@@H]1CN(C)C`, the inhibition is -4.11% (inactive).
As to `COc1ccc(NC(=O)c2ccccc2CC[N+](=O)[O-])cc1`, the inhibition is -2.27% (inactive).
Take `Cc1ccc(NC2=C(Cl)C(=O)OC2OC(=O)c2ccccc2C)cc1` (centres undefined): the inhibition was 17.3% (active).
For `O=C(CCN1C(=O)C2C3C=CC(C3)C2C1=O)Oc1ccc2ccccc2c1` (centres undefined), the inhibition was 19.8% (active).
The result for `COc1ccc(NC(=O)CSc2ccc(-c3ccco3)nn2)c(OC)c1` reads -1.12% (inactive).
As for `CC(C)(C)OC(=O)Nc1ccc([C@@H](NC(=O)OC(C)(C)C)C(=O)OC(C)(C)C)cc1`, the inhibition is 4.38% (inactive).
On to `CN(C)Cc1cn(CC[C@H]2CC[C@H](NS(=O)(=O)c3ccccc3)[C@@H](CO)O2)nn1`, for which the inhibition was -3.23% (inactive).
For `COc1cc(OC)c(OC)cc1CN1CCN(C(=O)c2cccc3ccccc23)CC1`, the inhibition was -1.16% (inactive).
As for `O=C(C[C@H]1C=C[C@H](NC(=O)Cc2ccccn2)[C@@H](CO)O1)NCCc1ccccc1`, the inhibition is 6.76% (inactive).
As for `O=C(c1cccnc1)N1CC(=O)N2[C@H](C1)[C@H](c1ccc(-c3ccccc3F)cc1)[C@@H]2CO`, the inhibition is -2.3% (inactive).
The result for `COCC#Cc1ccc([C@H]2[C@@H](CO)N3C(=O)CN(C(=O)C4CCCC4)C[C@@H]23)cc1` reads 0.614% (inactive); that for `CCCCNC(=O)C[C@@H]1C[C@@]2(C(=O)OC)CC(C)(C)CC=C2N(Cc2ccco2)C1=O`, 21.7% (active); that for `Oc1cccc2cc(-c3ccncc3)cnc12`, -0.877% (inactive).
As for `C[C@H]1CN([C@@H](C)CO)S(=O)(=O)c2ccc(-c3cccc(C#N)c3)cc2O[C@H]1CN(C)CC1CC1`, the inhibition is -0.017% (inactive).
The result for `CCCNC(=O)Nc1ccc2c(c1)C(=O)N(C)C[C@H](OC)[C@H](C)CN(Cc1cccnc1)[C@@H](C)CO2` reads 0.086% (inactive); that for `COC(=O)COc1cccc2c(=O)n(CC(=O)NCc3ccccc3)ccc12`, -3.93% (inactive).
In the case of `CC1COc2ccccc2N1C(=O)c1ccc(F)cc1` (centres undefined), the inhibition is 22.7% (active).
For `C[C@H]1CN([C@@H](C)CO)S(=O)(=O)c2ccc(-c3cccc(F)c3)cc2O[C@@H]1CN(C)C` the value was -1.74% (inactive) and 0.129% (inactive) and -10.4% (inactive); for `Nc1nc2c(ncn2[C@@H]2O[C@H](CNCc3ccc(OCCCN4CCOCC4)cc3)[C@@H](O)[C@H]2O)c(=O)[nH]1`, 22.3% (active).
The result for `C#CCOc1ccc(/C=C2/C(=O)ON=C2C)cc1OCC` reads -2.23% (inactive); that for `Nc1nnc(SCC(=O)NCC(=O)Nc2ccc(F)c(F)c2F)s1`, 0.518% (inactive).
For the compound `C[C@H](CO)N1C[C@H](C)[C@H](CN(C)C(=O)Nc2ccc3c(c2)OCO3)Oc2cc(C#Cc3ccncc3)ccc2S1(=O)=O`, the inhibition was -1.42% (inactive).
Take `C/C=C/c1ccccc1[C@@H]1[C@@H](CO)N(S(=O)(=O)c2cccc(F)c2)[C@H]1C#N`: the inhibition is 2.5% (inactive).
On to `Cc1ccccc1C(=O)NCCN=C1NS(=O)(=O)c2ccccc21`, for which the inhibition is 1.57% (inactive).
Turning to `C[C@H]1CN([C@@H](C)CO)S(=O)(=O)c2ccc(C#CC3CCCC3)cc2O[C@H]1CN(C)C(=O)Cc1ccncc1`, the inhibition was -0.107% (inactive).
For `Cc1noc(C)c1NC(=O)N(C)C[C@H]1OCCCC[C@@H](C)Oc2ccc(NC(=O)NC(C)C)cc2C(=O)N([C@@H](C)CO)C[C@H]1C` the value was 1.72% (inactive); for `O=C(CN1CCOCC1)NCC[C@H]1CC[C@@H](NC(=O)Nc2ccc(Cl)cc2)[C@@H](CO)O1`, 2.34% (inactive); for `COc1ccc(CN(C)C[C@H]2Oc3c(NS(=O)(=O)c4ccc(Cl)cc4)cccc3C(=O)N([C@H](C)CO)C[C@H]2C)cc1`, -3.94% (inactive).
